Data on ten compounds can be found in PubChem BioAssay.

This assay in a line: HepG2 liver cancer cell viability effects, profiling panel, resazurin fluorescence, 24 h, PK04 Diversity Set (AID 1172). Also: test concentration not given here. To be noted: higher = more signal.
Consider `COCCOC(=O)N1C(=O)[C@@]2(c3cc(C#Cc4ccc(OC)cc4)ccc31)[C@H](c1ccc(OCCO)cc1)N1[C@H](c3ccccc3)[C@H](c3ccccc3)OC(=O)[C@H]1[C@@H]2C(=O)N1CCN(c2ncccn2)CC1`, for which the z-score is -0.107.

Compound `CCC[C@@H]1C[C@@]1(CCC)[C@@H](NC(=O)c1ccccc1)c1cccc(Cl)c1` returned a z-score of -0.141.

Regarding `[N-]=[N+]=Nc1ccccc1[C@H]1OC(c2ccc(OCCCO)cc2)=N[C@@]1(CCS(=O)(=O)c1ccccc1)C(=O)NCC(O)CO` (stereo not given in full), the z-score is -0.14.

Consider `O=C1N[C@@H](Cc2ccccc2)C(=O)N2[C@@H]1C[C@@H](C(=O)O)[C@H]2c1cccc(OCCO)c1`, for which the z-score was -1.6.

With `COc1ccc([Si](C)(C)[C@@H]2[C@@H](CC(=O)N3CCC[C@H]3CO)O[C@]3(C(=O)N(c4ccccc4)c4ccccc43)[C@H]2C)cc1`, the z-score came out at 0.733.

As to `CC(C)N1C(=O)C[C@@](C(=O)NCC(F)(F)F)(c2ccc([N+](=O)[O-])cc2)[C@H]1c1ccc(CO)cc1`, the z-score is -0.228.

For `CN1C(=O)C2C=CC(C(O)C#Cc3ccccc3)N(N3CCCCC3)C2C1=O` (stereo not given), the z-score is -0.279.

`C=C(C)[C@@H]1CC=C(C(O)C2C=CC3C(=O)N(C)C(=O)C3N2Nc2ccccc2)CC1` (stereo not given in full) displayed a z-score of -0.709.

`C=CCOC(=O)[C@@H]1[C@H]2C(=O)O[C@H](c3ccccc3)[C@H](c3ccccc3)N2[C@H](c2ccc(OCCOC(=O)[C@@H]3C[C@@H]4C(=O)NCC(=O)N4[C@@H]3c3ccc(O)cc3)cc2)[C@@]12C(=O)Nc1ccc(I)cc12` registered a z-score of 0.978.

`COC(=O)[C@@]1(Cc2ccc(OC)cc2)[C@H]2c3cc(C(=O)N(C)C)n(CCc4ccccn4)c3C[C@H]2CN1C(=O)c1ccccc1` came in with a z-score of -1.31.
